20 compounds from PubChem BioAssay (NCATS) can be followed below.

Values without a mark were called inactive. Records with an inconclusive call do not appear. Activity calls are given as the source filed them. The call rests on the fitted dose curve; in most records, active means well fitted curve in the direction sought with a large enough effect; inconclusive means small, poorly fitted or top-dose-only effect, or another doubt; inactive means no such curve, though single readings can be large; an effect the other way counts as inactive or inconclusive.

The target of assay [1] is Cytochrome P450 3A4 (Homo sapiens) (UniProt P08684). In words: qHTS Assay for Inhibitors and Substrates of Cytochrome P450 3A4 (AID 884). Further: potency means the concentration at half of the fitted maximal effect; nearly all actives have a fitted effect of over 50% in size. In a few lines: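 Luminescent readout of luciferin produced by CYP3A4 (20 nM) dealkylation of Luciferin-PPXE, 25 uM (its KM). NADPH-driven reaction ran 60 min at RT after 10 min compound preincubation; data scaled to 57 uM ketoconazole as 100% inhibition.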
(In general: qHTS replaces the single test concentration by a dilution series.)

Assay [2] shares this target. Nature of the assay: qHTS Assay for Activators of Cytochrome P450 3A4 (AID 885). Further: nearly all actives have a fitted effect of over 65% in size. In a few lines:
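Human CYP3A4 dealkylates Luciferin-PPXE to luciferin, which luciferase detection converts to light. Substrate was at its KM (25uM), buffer 200mM KPO4, reaction 60 min at RT.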

Assay [3] deals with Cytochrome P450 2D6 (Homo sapiens) (UniProt P10635). Nature of the assay: qHTS Assay for Inhibitors and Substrates of Cytochrome P450 2D6 (AID 891). Further: nearly all actives have a fitted effect of over 60% in size. Further: potency means the concentration at half of the fitted maximal effect. In a few lines: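 Luminescent read-out of luciferin formed by 5 nM human CYP2D6 demethylating 30 uM Luciferin-ME EGE (Km level) over 60 min at room temperature after NADPH regeneration addition. Data normalized to full inhibition by 1.43 uM quinidine.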

Assay [4] deals with Cytochrome P450 2C19 (Homo sapiens) (UniProt P33261). Nature of the assay: qHTS Assay for Inhibitors and Substrates of Cytochrome P450 2C19 (AID 899). Further: nearly all actives have a fitted effect of over 60% in size. Further: potency means the concentration at half of the fitted maximal effect. In a few lines:
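Signal comes from luciferase acting on luciferin released by CYP2C19-mediated hydroxylation of Luciferin-H EGE, 10uM (KM). Assay mix: 5nM enzyme, 50mM KPO4; 60 min at 37C with NADPH regeneration. Data normalized against 57uM ketoconazole.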

Cytochrome P450 2C19 (Homo sapiens), sequence (P33261 whole entry, looked up): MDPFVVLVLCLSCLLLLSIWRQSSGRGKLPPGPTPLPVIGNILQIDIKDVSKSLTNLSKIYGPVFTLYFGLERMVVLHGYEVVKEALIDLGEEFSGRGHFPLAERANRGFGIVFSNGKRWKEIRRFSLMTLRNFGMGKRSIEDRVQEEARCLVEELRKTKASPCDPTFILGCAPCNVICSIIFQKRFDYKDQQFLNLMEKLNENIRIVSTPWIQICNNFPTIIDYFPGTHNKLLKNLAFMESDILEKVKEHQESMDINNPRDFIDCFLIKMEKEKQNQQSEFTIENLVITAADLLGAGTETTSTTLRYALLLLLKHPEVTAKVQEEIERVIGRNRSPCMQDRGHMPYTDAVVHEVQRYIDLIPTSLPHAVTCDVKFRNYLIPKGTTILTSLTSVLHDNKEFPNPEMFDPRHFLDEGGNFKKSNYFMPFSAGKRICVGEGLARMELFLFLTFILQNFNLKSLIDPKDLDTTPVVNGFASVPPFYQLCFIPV
Cytochrome P450 2D6 (Homo sapiens), sequence (P10635 whole entry, looked up): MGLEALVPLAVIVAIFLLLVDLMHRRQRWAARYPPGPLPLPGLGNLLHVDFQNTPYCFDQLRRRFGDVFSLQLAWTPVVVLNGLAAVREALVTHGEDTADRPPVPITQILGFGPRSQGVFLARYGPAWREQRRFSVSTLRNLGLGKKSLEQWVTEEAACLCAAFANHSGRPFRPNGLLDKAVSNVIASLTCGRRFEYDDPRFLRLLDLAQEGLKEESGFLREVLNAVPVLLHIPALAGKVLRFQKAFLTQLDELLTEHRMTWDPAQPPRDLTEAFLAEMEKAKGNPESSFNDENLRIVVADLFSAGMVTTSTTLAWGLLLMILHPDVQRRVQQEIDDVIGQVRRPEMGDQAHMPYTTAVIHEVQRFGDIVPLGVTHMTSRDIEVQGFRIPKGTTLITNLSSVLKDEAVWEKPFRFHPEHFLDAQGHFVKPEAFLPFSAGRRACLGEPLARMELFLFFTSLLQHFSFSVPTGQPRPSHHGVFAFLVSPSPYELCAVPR
Cytochrome P450 3A4 (Homo sapiens), sequence (P08684 whole entry, looked up): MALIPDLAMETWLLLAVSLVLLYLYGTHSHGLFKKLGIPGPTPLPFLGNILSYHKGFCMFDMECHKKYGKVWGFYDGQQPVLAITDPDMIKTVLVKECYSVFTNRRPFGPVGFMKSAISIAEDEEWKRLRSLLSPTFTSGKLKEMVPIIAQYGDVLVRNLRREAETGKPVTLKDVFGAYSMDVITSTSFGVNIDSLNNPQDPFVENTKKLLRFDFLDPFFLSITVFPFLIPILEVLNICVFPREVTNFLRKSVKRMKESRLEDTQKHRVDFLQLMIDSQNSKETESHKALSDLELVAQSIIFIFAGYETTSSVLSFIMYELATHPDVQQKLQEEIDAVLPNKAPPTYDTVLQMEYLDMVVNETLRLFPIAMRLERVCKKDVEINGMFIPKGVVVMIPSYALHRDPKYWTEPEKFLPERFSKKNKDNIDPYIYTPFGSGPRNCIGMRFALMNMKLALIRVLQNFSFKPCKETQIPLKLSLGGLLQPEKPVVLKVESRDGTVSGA

On to `CCC1=C2CC[C@H]3C(=O)N(c4ccccc4)C(=O)[C@H]3[C@H]2[C@@]2(Cc3ccccc3)C(=NCc3ccccc3)OC(=O)N2C1=O`, for which the Potency in assay [1] was 5.01 µM (active). Besides, the Potency entry in assay [2] is “inactive”.
`COC(=O)c1ccc(C23CC4(C2)[C@H](CN(CC2CCCCC2)[C@@H]4c2ccccc2)C3c2ccccc2)cc1` (stereo not given in full): the Potency in assay [1] was 25.1 µM (active). The Potency result in assay [2] is “inactive”.
Regarding `Cc1cc2c(nc1C)CCCCN2C[C@H](C)O/N=C\[C@@H](C)[C@H](OCc1ccccc1)C(C)C`, the Potency in assay [1] is 3.98 µM (active). The activity change, positive = activation in assay [2] was -76.1% [at 11.4 µM].
For `Cn1c(-c2nc(-c3ccccc3)cs2)nc2ccccc21`, in assay [1], the Potency is 10 µM (active). Moreover, in assay [2], the Potency entry is “inactive”.
`CCC1=C2CC[C@H]3C(=O)N(C)C(=O)[C@H]3[C@H]2[C@@]2(Cc3ccccc3)C(=NCCOC)OC(=O)N2C1=O`: the Potency in assay [1] is 10 µM (active). Besides, the Potency entry in assay [2] is “inactive”.
Consider `COc1cccc([C@H]2Oc3ccc(OC)cc3/C(=N\O[C@@H]3O[C@H](COC(C)=O)[C@H](OC(C)=O)[C@H](OC(C)=O)[C@H]3OC(C)=O)[C@@H]2O)c1`, for which the Potency in assay [1] is 3.16 µM (active). Besides, in assay [2], the activity change, positive = activation is -77% [at 11.4 µM].
As for `COC(=O)C/C=C\[C@@H](C)[C@@H](/C=N\OCC[C@H]1C=C[C@H](OC(C)=O)[C@@H](COC(C)=O)O1)NS(=O)(=O)c1ccc(C)cc1`, the Potency in assay [1] was 3.98 µM (active). Moreover, in assay [2], the activity change, positive = activation is -95.4% [at 11.4 µM].
Take `C/C=C/OC(=O)NC(c1ccccc1)[C@]1(C(C)=O)CCOC1=O` (stereo not given in full): the values for the Potency in assay [1] and in assay [4] were 0.0316 µM (active) and 0.158 µM (active), respectively. Besides, in assay [2], the activity change, positive = activation was -81.2% [at 11.4 µM]. In assay [3], the Potency entry is “inactive”.
Take `Nc1ccccc1C(=O)/C=C\c1ccc2c(c1)OCO2`: the Potency in assay [1] and in assay [3] was 3.16 µM (active) throughout. For the same compound, the activity change, positive = activation in assay [2] is -84.3% [at 11.4 µM].
As to `CCCCC#CC1C=CC(Oc2cc(OC)c(OC)c(OC)c2)C(COC(=O)OCC)O1` (stereo not given), the Potency in assay [1] was 2.51 µM (active). The activity change, positive = activation in assay [2] was -83.6% [at 11.4 µM]. In addition, the Potency entry in assay [3] and in assay [4] was “inactive” in each case.
With `CC(=O)OC[C@@H]1O[C@@H](O/N=C2/C[C@@H](O)[C@@H](O)[C@@H]3[C@@H]4C(=O)N(Cc5ccc6c(c5)OCO6)C(=O)[C@H]4CC[C@H]23)[C@H](OC(C)=O)[C@H](OC(C)=O)[C@@H]1OC(C)=O`, the values for the Potency in assay [1] and in assay [3] were 5.01 µM (active) and 3.16 µM (active), respectively. Besides, in assay [2], the activity change, positive = activation was -74.2% [at 11.4 µM].
For `CCC1=C2CC[C@H]3C(=O)NC(=O)[C@H]3[C@H]2[C@@]2(C)C(=NCCc3c[nH]c4ccccc34)OC(=O)N2C1=O`, the Potency in assay [1] was 12.6 µM (active). In addition, the Potency result in assay [2] was “inactive”.
As to `C=C(C)C(O)/C=C/c1ccc(C)cc1` (stereo not given), the Potency in assay [1] was 3.98 µM (active); in assay [4] it was 5.01 µM (active). For the same compound, the activity change, positive = activation in assay [2] was -72.8% [at 11.4 µM]. Besides, the Potency result in assay [3] is “inactive”.
As to `COc1ccc(/C=C/NC(=O)c2ccc(OC)cc2)cc1`, the Potency in assay [1] is 3.16 µM (active). Moreover, in assay [2], the activity change, positive = activation was -68.6% [at 11.4 µM]. The Potency entry in assay [3] and in assay [4] was “inactive” in each case.
Take `C=CC[C@@H]1C=C[C@H](O/N=C(\C)CCN2CCc3nc(-c4ccccc4)c(-c4ccccc4)cc3C2)[C@H](CO)O1`: in assay [1], the Potency was 3.98 µM (active). Further, the activity change, positive = activation in assay [2] is -81.8% [at 11.4 µM].
In the case of `COC(=O)C/C=C\[C@@H](C)[C@@H](/C=N\OC[C@@H](O)COCc1ccco1)NS(=O)(=O)c1ccc(C)cc1`, the Potency in assay [1] was 3.16 µM (active). For the same compound, in assay [2], the activity change, positive = activation was -107% [at 11.4 µM]. Further, the Potency result in assay [3] was “inactive”.
In the case of `CC(C)CCN1CCc2nc(COc3ccccc3)c3c(c2C1)COC(C)C3` (stereo not given), the Potency in assay [1] is 3.16 µM (active). Besides, the activity change, positive = activation in assay [2] was -76.7% [at 11.4 µM]. Also, the Potency result in assay [3] and in assay [4] was “inactive” in each case.
Turning to `COC(=O)c1ccc(C(NC(=O)OCc2ccccc2)/C(=C/[C@@H](C)C(=O)N(C)Cc2cccnc2)c2cccnc2)cc1` (stereo not given in full), in assay [1], the Potency was 0.631 µM (active). In assay [2], the Potency result is “inactive”.
For `c1ccc(C2[C@H]3CN(CC4CCCCC4)[C@H](c4ccccc4)C34CC2(c2cccnc2)C4)cc1` (stereo not given in full) the same measures were 12.6 µM (active) and “inactive”.
In the case of `COC(=O)NC(/C(C(=O)OC)=C(\C)NCc1ccccc1)c1ccc(F)cc1` (stereo not given), the Potency in assay [1] was 3.16 µM (active); in assay [3] it was 1 µM (active); in assay [4], 0.251 µM (active). In addition, the activity change, positive = activation in assay [2] was -71.8% [at 11.4 µM].
